A short description of experiment [1]: NCI Yeast Anticancer Drug Screen. Data for the rad50 strain (AID 155).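 Also: 0% = growth of vehicle-only cultures of the same strain.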 Particulars: S. cerevisiae rad50 strain growth inhibition, hits give high values; at 50.0 µM unless noted. The gist of the method:
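Cells are treated with compound, grown, and their growth is then scored against vehicle-only cultures of the same repair-deficient yeast strain.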

A short description of experiment [2]: NCI Yeast Anticancer Drug Screen. Data for the mec2-1 strain (AID 157). Particulars: S. cerevisiae mec2-1 strain, hits give high values; at 50.0 µM unless noted. The gist of the method:
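mec2-1 yeast strain, carrying an alteration in DNA damage repair or cell cycle control, was exposed to compounds; growth inhibition was measured relative to vehicle-treated controls.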

Experiment [3] in a line: NCI Yeast Anticancer Drug Screen. Data for the sgs1 mgt1 strain (AID 161).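 Also: 0% = growth of cultures given vehicle only.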 The conditions noted are these: S. cerevisiae sgs1 mgt1 strain, hits give high values; at 50.0 µM unless noted. The gist of the method:
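This yeast growth screen uses a strain with defined DNA-repair lesions; compound-treated growth is compared with vehicle-treated growth.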

Experiment [4] can be described thus: NCI Yeast Anticancer Drug Screen. Data for the cln2 rad14 strain (AID 165).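 Also: 0% = growth equal to vehicle treated cultures.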 The conditions noted are these: S. cerevisiae cln2 rad14 strain, hits give high values; at 50.0 µM unless noted. The gist of the method:
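Yeast carrying cln2 and rad14 alterations (cell cycle control and DNA damage repair) were exposed to compounds. Growth inhibition was measured against vehicle-treated controls.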

The nature of experiment [5]: NCI Yeast Anticancer Drug Screen. Data for the bub3 strain (AID 167). The conditions noted are these: S. cerevisiae bub3 mutant strain, hits give high values; at 50.0 µM unless noted. The gist of the method:
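Part of a panel of yeast mutants defective in DNA damage repair or cell cycle regulation. Each strain is grown with compound, and inhibition is calculated relative to solvent-treated cultures.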

Experiment [6] in a line: NCI Yeast Anticancer Drug Screen. Data for the mlh1 rad18 strain (AID 175). The conditions noted are these: S. cerevisiae mlh1 rad18 strain growth inhibition, hits give high values; at 50.0 µM unless noted. The gist of the method:
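Growth inhibition of the yeast strain was measured after compound exposure and expressed relative to vehicle-treated controls. The strain carries defined defects in DNA damage repair.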

Structures are written as SMILES. Compounds without any hit were thinned out: in the full panel of roughly 79,000, 15% have a hit. Values without a mark were called inactive. Activity calls are given as the source filed them. Rule as the data show it: active = growth inhibition above about 70%; inactive = the rest.

Turning to `O=[N+]([O-])c1cc(N(c2ccccc2)c2ccccc2)c(Cl)cc1Cl`, the growth inhibition in experiment [1] is -8.35%; in experiment [2], -16.1%; in experiment [3] it was -27.1%; in experiment [4], -2.55%; in experiment [5], 5.5%; in experiment [6], -3%.

`CN(C)C(C)(CO)CO`: the growth inhibition in experiment [1] was 17.4%; in experiment [2] it was -6.55%; in experiment [3] it was 0.65%; in experiment [4] it was 6.45%; in experiment [5], 9.2%; in experiment [6] it was 0.55%.

On to `O=C(NCCCN1CCN(CCCNC(=O)Nc2ccc(N=Nc3ccccc3)cc2)CC1)Nc1ccc(N=Nc2ccccc2)cc1`, for which the growth inhibition in experiment [1] is -0.95%; in experiment [2], 16.3%; in experiment [3], 0.65%; in experiment [4], -3.3%; in experiment [5], -1.8%; in experiment [6], 14.6%.

For `COc1ccc2c(c1)c(CC(=O)O)c(C)n2Cc1ccccc1`, the growth inhibition was -13.7% in experiment [1]; -16% in experiment [2]; -13.7% in experiment [3]; -14.8% in experiment [4]; 17.4% in experiment [5]; -7.65% in experiment [6].

As to `CN1C2=NC(=O)NC(=O)C23OC3c2ccccc21` (centres undefined) (tested in a mixture with another compound), the growth inhibition in experiment [1] was 6.35%; in experiment [2], 12%; in experiment [3] it was -0.45%; in experiment [4], 14.7%; in experiment [5], 1.75%; in experiment [6], 18.9%.

Consider `CC(CC(=O)c1cccc2ccccc12)C(=O)O` (centres undefined), for which the growth inhibition in experiment [1] is 19%; in experiment [2], 3.3%; in experiment [3], 2.85%; in experiment [4] it was 0.55%; in experiment [5] it was -10.7%; in experiment [6], 24.3%.

Consider `ClCCCN(CCCCl)c1ccc(C=Nc2cccc(Cl)c2)c(Cl)c1`, for which the growth inhibition is 91.1% (active) in experiment [1]; 76.6% (active) in experiment [2]; 95.5% (active) in experiment [3]; 85.2% (active) in experiment [4]; 81.5% (active) in experiment [5]; 93.5% (active) in experiment [6].

As for `CC1COC(C)(C)P(=O)(c2ccccc2)C1` (centres undefined), the growth inhibition in experiment [1] is -6.9%; in experiment [2], -9%; in experiment [3], -11.3%; in experiment [4], 16.2%; in experiment [5] it was -7.15%; in experiment [6] it was -27.4%.

Consider `Cn1cnc([N+](=O)[O-])c1Sc1nc2cc(Cl)c(F)cc2[nH]1`, for which the growth inhibition in experiment [1] is -35.6%; in experiment [2] it was -27.9%; in experiment [3], -31.9%; in experiment [4], 8.5%; in experiment [5], -25.1%; in experiment [6] it was -29.4%.

Turning to `CCOC(=O)C1=C(C)O/C(=C/c2cccc(Cl)c2)C1=O`, the growth inhibition in experiment [1] is 42%; in experiment [2] it was 35.2%; in experiment [3], 31.1%; in experiment [4], 45.9%; in experiment [5], 47%; in experiment [6] it was 56.1%.

For the compound `Cc1c(N(C)CN(C)c2c(C)n(C)n(-c3ccccc3)c2=O)c(=O)n(-c2ccccc2)n1C`, the growth inhibition in experiment [1] is -13.2%; in experiment [2], -27.4%; in experiment [3], -15.7%; in experiment [4] it was 3.25%; in experiment [5] it was -12.9%; in experiment [6], -18%.

As for `N#CC(C#N)=C1SC(=Nc2ccccc2)C(=Nc2ccccc2)N1c1ccccc1`, the growth inhibition is 11.6% in experiment [1]; 6.05% in experiment [2]; 19.2% in experiment [3]; 7.1% in experiment [4]; 21.6% in experiment [5]; 16.4% in experiment [6].

In the case of `Cc1cc(C)c2ccc(Cl)nc2n1`, the growth inhibition in experiment [1] is -6.75%; in experiment [2], 0.55%; in experiment [3], -7.35%; in experiment [4], 9.35%; in experiment [5], -4.35%; in experiment [6], 6.1%.

For `CC(C)CCCC(C)C1CCC2C3CC(C(=O)O)C(C)(CCC(=O)O)C3CCC12C` (centres undefined), the growth inhibition in experiment [1] is 44%; in experiment [2] it was 36%; in experiment [3], 43.9%; in experiment [4] it was 30%; in experiment [5] it was 4%; in experiment [6] it was 41.7%.

On to `COc1cc2c(c(OC)c1OC)-c1ccc(OC)c(=O)cc1[C@@H](NC=O)CC2`, for which the growth inhibition is -11% in experiment [1]; -14.5% in experiment [2]; -22.9% in experiment [3]; 4.15% in experiment [4]; -8.05% in experiment [5]; -29.8% in experiment [6].

As to `Cn1cnc2[nH]c(=O)[nH]c(=O)c21`, the growth inhibition is 3.9% in experiment [1]; 12.9% in experiment [2]; -8.95% in experiment [3]; 1.95% in experiment [4]; 8.85% in experiment [5]; -0.75% in experiment [6].

As for `COC(=O)/C=C(/Sc1nc(Cl)c(Cl)nc1N)C(=O)OC` (tested in a mixture with another compound), the growth inhibition in experiment [1] is -15.1%; in experiment [2] it was -6.25%; in experiment [3], 10.7%; in experiment [4], -4.3%; in experiment [5], -29.5%; in experiment [6] it was -24.6%.

Turning to `CCCCCCN(CCCCCC)CC(O)c1cc(-c2ccc(Cl)cc2)nc2c(Cl)cccc12` (centres undefined), the growth inhibition was -21.2% in experiment [1]; -8.05% in experiment [2]; 18.4% in experiment [3]; -0.35% in experiment [4]; -9.5% in experiment [5]; 19.9% in experiment [6].

For the compound `Cc1[nH]c(=O)[nH]c(=O)c1CCO`, the growth inhibition in experiment [1] was -8.9%; in experiment [2] it was -2.6%; in experiment [3], -4.25%; in experiment [4] it was -29.4%; in experiment [5], -28.3%; in experiment [6] it was -13.4%.

Source of the values: PubChem BioAssay (NCI).
